HepG2 tox: qHTS for Inhibitors of TGF-b: Cytotox Counterscreen; HepG2 CAGA-GFP viability, ATP luminescence, 18 h; Potency, µM (top dose mostly 46.1 µM), inactives show at the top dose activity change, negative = cytotoxicity, usual class: cytotoxic; 0.76% of 410,000 active; AID 588856, 2011
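HepG2 CAGA-GFP cells (1000/well, DMEM with 1% FBS) received compound, then TGF-beta at 500 pg/mL final, and were incubated 18 hours at 37 degrees C. Viability was read by CellTiter-Glo luminescence. Media-only wells were set as complete cell-killing and DMSO as no toxicity.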
A549 tox: Nrf2 qHTS screen for inhibitors: counterscreen for cytotoxicity | A549 ARE-Fluc cells, CellTiter-Fluor viability, 18-24 h | Potency, µM (top dose mostly 46 µM), inactives show top-dose activity change, negative = cytotoxicity, actives largely listed as inhibitors | 0.16% of 390,000 active | AID 504648, 2011; note: % is set by controls: 0 for no effect and ±100 for the full control effect
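A549 ARE_Fluc cells in 5% FBS OPTI-MEM were exposed to compounds in concentration-response for 18-24 h at 37 deg C. Viability was read by CellTiter-Fluor fluorescence (Ex 405/Em 525) after 30 min, before the luciferase read.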
Nrf2 ARE act: qHTS of Nrf2 Activators; AREc32 ARE-luciferase reporter (MCF7-derived line), luminescence, 24 h; Potency, µM (highest dose often 46.1 µM), for inactives: at the top dose activation, usual class: activators; 0.31% of 410,000 active; note: % of control where 0% means no effect; nearly all actives have a fitted effect of over 65% in size
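Luminescent ARE reporter assay in AREc32_Fluc cells: overnight plating at 37 deg C, 24 hr compound incubation, Steady-Glo added, 30 min RT before reading.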
TGFb SMAD3 inh: qHTS for Inhibitors of TGF-b. 1.2% of 410,000 active. AID 588855, 2011. Potency, µM (series often up to 46.1 µM), for inactives: at the top dose activity, negative = inhibition, most hits filed as inhibitors. HepG2 CAGA-GFP TGF-b/SMAD3 reporter, GFP fluorescence, 18 h; TGF-beta stimulated, 500 pg/mL final; note: % is set by controls: 0 for no effect and ±100 for the full control effect; nearly all actives have a fitted effect of over 65% in size
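Per well, imaged GFP fluorescence of HEPG2 CAGA-GFP cells gives the signal; cells get compound, then TGF-beta (500 pg/mL final), 18 h at 37 degrees C; %Activity versus -TGF-beta and +DMSO controls.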
Nrf2 inh: Nrf2 qHTS screen for inhibitors. A549 ARE-Fluc reporter, luciferase luminescence, 18-24 h. Potency, µM (titrated, usually from 46 µM), inactives show top-dose activity change, negative = inhibition, hits mostly inhibitors. 2.1% of 360,000 active. AID 504444, 2011; note: % is set by controls: 0 for no effect and ±100 for the full control effect; nearly all actives have a fitted effect of over 60% in size
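Cells were seeded and rested 2 h, then exposed to compounds for 18-24 h. CellTiter-Fluor was read first as a viability measure. BugLite was added 15 min before the final luminescent read of ARE-luciferase activity in A549 cells.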
* = called active by the depositor; ? = inconclusive; nt = not tested or not shown; [ ] = dose if it differs, or a comment. Shown are actives, neighbours in structure and some others; about 3.6% of the full set was active somewhere. Calls come from the whole dose curve; as a rule, active = well fitted curve in the direction sought with a large enough effect; inconclusive = small, poorly fitted or top-dose-only effect, or another doubt; inactive = no such curve, though single readings can be large; an effect the other way counts as inactive or inconclusive. Potency is the fitted concentration of half-maximal effect.

SMILES	HepG2 tox	A549 tox	Nrf2 ARE act	TGFb SMAD3 inh	Nrf2 inh
CN(C)C(=S)NC(=O)C(c1ccccc1)c1ccccc1	6.9%	-3.8%	0.2%	10.9%	15.0%
Clc1cccc(Nc2ncnc3ccc(Br)cc23)c1	-37.2%	2.5%	?	?	?
O=C(Nc1cccc(F)c1)c1ccco1	-15.1%	-3.4%	10µM*	-20.0%	9.4%
COc1ccc(S(=O)(=O)Nc2cc3c(cc2NCc2ccccc2)n(C)c(=O)n3C)cc1OC	-47.7%	1.5%	?	2.5%	?
COc1ccc(-n2c(=S)[nH]c3cc(C(=O)Nc4cc(C(N)=O)ccc4OC)ccc3c2=O)c(OC)c1	-13.4%	-2.4%	0.2%	-5.7%	-10.8%
O=C(NNS(=O)(=O)c1ccc([N+](=O)[O-])cc1)c1cnn(-c2ccccc2)c1-n1cccc1	-2.0%	-2.1%	0.1%	-14.7%	-19.7%
COc1ccccc1CNc1nc(NC(C)C)nc2cc(-c3ccccc3)sc12	12.6µM*	nt	-0.9%	?	nt
CNc1nc(NCCOc2ccccc2)c2sccc2n1	-11.0%	nt	-1.0%	?	nt
O=C(CCl)NCCCCCCCCCNC(=O)CCl	-40.4%	?	11.2µM*	?	-13.3%
O=C(COC(=O)c1cccnc1SCC(=O)NCc1ccccc1)NCc1ccccc1	-32.1%	-21.0%	0.3%	0.1%	10.4%
CCN(CC)C(=O)N1CCN(C)CC1	-3.2%	16.4%	0.1%	13.5%	13µM*
CCn1c(C(=O)NCc2ccccc2Br)cc2oc3ccccc3c21	12.6µM*	7.8%	-0.2%	41.5%	?
CC(=O)c1ccc(-n2nnnc2SCC(=O)Nc2cccc(NC(=O)c3ccco3)c2)cc1	-6.6%	-13.3%	7.0%	-2.8%	23.1µM*
CCOC(=O)c1ccc(NC(=S)NNC(=O)c2cc(-c3cccnc3)nc3ccccc23)cc1	-15.4%	-0.4%	0.0%	-8.2%	-13.9%
Cc1c(C(=O)OCC2CCCCC2)[nH]c2c1C(=O)CC(c1ccc(F)cc1)C2 (configuration not stated)	0.5%	12.6%	-0.5%	-2.8%	-7.5%
Cc1cc(Nc2cccc(Cl)c2)nc2ccc(NC(=O)c3cccnc3)cc12	12.6µM*	-26.3%	-3.6%	15.8µM*	-103.3%
Cc1ccc(-c2n[nH]c(=O)c3ccccc23)cc1N	-4.6%	-9.6%	1.9%	-15.6%	?
Cc1cc(C)cc(C(=O)Nc2cccc(-c3nc4ncccc4o3)c2C)c1	3.0%	0.4%	0.0%	10.2%	11.7%
O=[N+]([O-])c1ccc(S(=O)Cc2ccccc2)c([N+](=O)[O-])c1 (configuration not stated)	-114.7%	?	?	7.94µM*	?
Cc1c(C#N)c(NC(=O)CCl)n(Cc2cccs2)c1C	-81.4%	?	?	12.6µM*	14.6µM*
O=C(C#Cc1ccccc1)c1ccc([N+](=O)[O-])cc1	39.4%	-1.6%	20.1%	?	-11.5%
CCOC(=O)C1=C(CSc2nc3ccccc3s2)NC(=O)NC1c1cc(C)ccc1C (configuration not stated)	11.2µM*	-6.3%	5.0%	11.2µM*	?
CC(=O)c1c(C)[nH]c(C(=O)OCC(=O)NCCCc2ccccc2)c1C	-30.5%	-1.1%	3.1%	?	?
COc1ccc(CC(=O)Nc2ccc3nc(Nc4cccc(Cl)c4)cc(C)c3c2)cc1	-19.6%	?	0.7%	?	25.9µM*
CNc1oc(-c2ccccc2F)nc1S(=O)(=O)c1ccc(C)cc1	3.2%	-11.0%	2.9%	17.4%	25.9µM*
SMILES	HepG2 tox	A549 tox	Nrf2 ARE act	TGFb SMAD3 inh	Nrf2 inh
Cc1ccccc1CC(=O)N1CCCC1	-25.8%	4.6%	-0.1%	0.0%	-0.9%
COc1ccc(CN2[C@@H](CC(=O)O)c3ccc(/C=C/C(=O)O)cc3S2(=O)=O)cc1	27.9%	nt	nt	12.4%	nt
CCc1c(C)nc2nc(-c3ccccc3)nn2c1NCc1ccc(C)cc1	-103.9%	-10.6%	-2.3%	?	18.4µM*
Cc1ccc2c(=O)n3c(nc2c1)C(Cc1ccc(O)cc1)NC(=O)c1cc2ccccc2cc1-3 (configuration not stated)	-31.8%	nt	-2.7%	?	nt
NC(c1ccccc1)c1csc(Nc2cc(Oc3ccccc3)ncn2)n1 (configuration not stated)	11.2µM*	nt	-1.7%	?	nt
CC(=O)N1N=C(N)SC1c1ccc(Cl)c(Cl)c1 (configuration not stated)	-8.2%	nt	0.4%	-4.2%	nt
NC1=C(Cl)C(=O)c2ccccc2C1=O	5.62µM*	?	-3.2%	?	16.4µM*
COc1ccc(C(=O)N/N=C/C(Br)=C/c2ccccc2)cc1	-19.7%	-3.6%	15.8µM*	6.0%	-12.8%
Cc1ccccc1OCc1nc2ccccc2c(=O)n1/N=C/c1cccc([N+](=O)[O-])c1	-5.9%	3.4%	-0.6%	8.1%	-3.0%
CCOC(=O)C(C(=O)OCC)c1cc(Br)c2noc3c2c1C(=O)c1ccccc1-3	-52.8%	?	3.1%	6.31µM*	-17.9%
Cc1cc(NC(=O)CCC(=O)N(Cc2cccs2)C(C(=O)NC2CCCC2)c2ccncc2)no1 (configuration not stated)	-1.3%	-9.2%	0.3%	-5.5%	9.5%
Cc1ccc(Nc2cc(C)c3ccc(O)cc3n2)cc1C	10µM*	0.6%	13.2%	?	10.8%
C=CCNc1oc(-c2ccc(-c3ccccc3)cc2)nc1C#N	-38.8%	-0.2%	0.2%	10µM*	-16.4%
O=[N+]([O-])c1ccc(N2CCCC2)nc1N1CCCC1	0.5%	-17.1%	4.5%	5.2%	-9.4%
Cc1ccc(NC(=O)OCC(F)(F)C(F)F)cc1NC(=O)OCC(F)(F)C(F)F	-26.5%	nt	1.9%	-12.7%	18.4µM*
CCOC(=O)c1cnn(-c2ncnc3c2cnn3C)c1N	-22.8%	-3.3%	0.9%	0.0%	1.1%
Nc1ncnc(Sc2ccccc2)c1[N+](=O)[O-]	6.9%	1.1%	0.0%	-26.1%	2.8%
O=C(NCCCSc1ccccc1)c1cnc(Cl)c(Cl)c1	3.4%	-1.1%	2.9%	6.1%	4.4%

Compound activity (PubChem BioAssay)
